Assay outcomes deposited in PubChem by National Center for Advancing Translational Sciences (NCATS).
VP16 counter – Gal4-VP16 reporter inhibition counter-screen; Drosophila S2 Gal4-VP16 UAS-luciferase, luminescence, 20 h; Potency, µM (top dose mostly 53.6 µM), hits mostly inhibitors; hit rate 3.5% among 310,000;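 also: Gal4-VP16 expression switched on by copper sulfate through the metallothionein promoter; nearly all actives have a fitted effect of over 50% in size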
CtBP-E1A blk – inhibitors of CtBP/E1A interaction; activity change, % (no concentration beside the values); AlphaScreen GST-E1A/His-CtBP binding, 1536-well; hits give low values; hit rate 0.49% among 340,000; in the data active = activity change below about -65%; inconclusive = mostly about -30% to -63%
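Protein mix (5X: 125 nM each GST-E1A, His-CtBP) was incubated with pinned compound 2 h at 37 deg C in dark, in 50 mM Tris pH 8.0 buffer with 300 mM NaCl. Glutathione donor and nickel acceptor beads followed; AlphaScreen signal read after 1 h.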
RORg inh – inhibitors of mouse ROR gamma transcriptional activity; hit rate 5.4% among 310,000; Drosophila S2 Gal4-RORgamma UAS-luciferase reporter, 20 h; Potency, µM (top dose mostly 53.6 µM), most hits filed as inhibitors; P51450; also: nearly all actives have a fitted effect of over 60% in size
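Compounds are pin-transferred onto Drosophila Schneider cells expressing a copper-inducible Gal4–ROR gamma transactivation domain fusion. After 1 hr, copper sulfate is added to 700 uM final; luciferase is read 20 hr later.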
p53 reactivator – mutant p53 re-activation in reporter cells. H1299 p53-A138V BP100-luciferase reporter, luminescence, 24 h. hit rate 0.063% among 320,000. Potency, µM (titrated, usually from 92.2 µM), most hits filed as activators; also: nearly all actives have a fitted effect of over 45% in size
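H1299 (p53-null), stable ts p53-A138V + BP100-Luc; 1000 cells/well, Opti-MEM/10% FBS; cpd 4 pt, 1:5; 24 h, 37 deg C, 5% CO2; detection reagent 10 min RT; luminescence.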
Six1-Eya2 blk – inhibitors of human Six1/Eya2 interaction | Q15475+O00167 | activity change, % (no concentration beside the values) | AlphaScreen GST-Six1/His-Eya2 binding, biochemical; hits give low values | hit rate 0.56% among 360,000; in the data active = activity change below about -65%; inconclusive = mostly about -30% to -63%
Target sequence (O00167 whole entry, looked up): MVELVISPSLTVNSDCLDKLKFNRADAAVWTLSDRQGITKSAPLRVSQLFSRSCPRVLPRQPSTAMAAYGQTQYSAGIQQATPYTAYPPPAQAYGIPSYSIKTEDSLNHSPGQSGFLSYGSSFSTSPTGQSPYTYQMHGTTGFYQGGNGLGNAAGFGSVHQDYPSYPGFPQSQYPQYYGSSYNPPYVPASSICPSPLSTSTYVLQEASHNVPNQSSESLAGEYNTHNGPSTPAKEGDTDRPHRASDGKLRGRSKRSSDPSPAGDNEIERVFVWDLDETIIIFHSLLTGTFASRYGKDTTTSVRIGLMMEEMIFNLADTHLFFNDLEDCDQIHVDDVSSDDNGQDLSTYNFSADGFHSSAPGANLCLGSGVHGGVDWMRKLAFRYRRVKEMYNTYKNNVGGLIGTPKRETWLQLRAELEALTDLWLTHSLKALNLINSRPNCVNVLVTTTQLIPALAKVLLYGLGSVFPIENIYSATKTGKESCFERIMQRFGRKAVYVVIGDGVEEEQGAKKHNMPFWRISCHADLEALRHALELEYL
Target sequence (Q15475 whole entry, looked up): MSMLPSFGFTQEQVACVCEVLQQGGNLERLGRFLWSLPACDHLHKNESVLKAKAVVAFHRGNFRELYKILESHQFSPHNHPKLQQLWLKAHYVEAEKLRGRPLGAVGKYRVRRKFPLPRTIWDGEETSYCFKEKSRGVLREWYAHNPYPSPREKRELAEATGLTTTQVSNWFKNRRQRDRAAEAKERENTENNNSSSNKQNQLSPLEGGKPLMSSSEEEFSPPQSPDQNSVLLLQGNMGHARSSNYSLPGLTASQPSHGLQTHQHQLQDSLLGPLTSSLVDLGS
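AlphaScreen with GST-Six1 and His-Eya2 (5X mix: 250 nM and 500 nM), glutathione donor and nickel acceptor beads; buffer 50 mM Tris pH 8.0, 300 mM NaCl, 1 mM TCEP; 1 h at 37 C in the dark.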
Large screens that a line does not name were inactive. The list is not random: actives were taken first. Their share in the collection is about 5.4%. Unless noted, calls follow the shape of the dose curve; as a rule, active = well fitted curve in the direction sought with a large enough effect; inconclusive = small, poorly fitted or top-dose-only effect, or another doubt; inactive = no such curve, though single readings can be large; an effect the other way counts as inactive or inconclusive.

COc1ccc(OCc2cc(C(=O)O)c(C)o2)cc1	VP16 counter inconclusive, RORg inh inconclusive (no result: CtBP-E1A blk, Six1-Eya2 blk)
N=c1oc2ccc([N+](=O)[O-])cc2cc1C(=O)NCc1ccccc1	none (no result: CtBP-E1A blk)
FC(F)(F)c1ccc(/C=N/n2c(COc3ccccc3)n[nH]c2=S)cc1	RORg inh inconclusive
CN1C(=O)/C(=C\C(=O)c2cccs2)c2ccccc21	VP16 counter 13µM, RORg inh 5.6µM
COCc1cc(CN2CCCC2)c(O)c2ncccc12	VP16 counter 8.9µM, CtBP-E1A blk -94, RORg inh 10µM, Six1-Eya2 blk -91
COc1cc2c(cc1NC(=O)CN(C)Cc1nc3ccccc3c(=O)[nH]1)oc1ccccc12	VP16 counter 11µM, RORg inh 4.5µM
COc1ccccc1NC(=O)c1ccccc1NC(=O)c1ccccn1	none (no result: VP16 counter, RORg inh)
Cc1cccc(-n2ncc3c(N(C)C4CCCCC4)ncnc32)c1	VP16 counter 0.89µM, RORg inh inconclusive
O=S(=O)(NNc1ncc(C(F)(F)F)cc1Cl)c1ccc(F)cc1F	none (no result: VP16 counter, CtBP-E1A blk, RORg inh)
CCc1ccc(Cc2cnc(NC(=O)C3=NCCN3)s2)cc1	VP16 counter inconclusive, RORg inh 7.1µM
O=C(/C=C(\O)c1ccccc1)C(=O)NNC(=O)c1ccccc1	VP16 counter inconclusive, RORg inh inconclusive
CN(NC1CC(=O)N(c2ccccc2)C1=O)c1ccccc1 (configuration not stated)	VP16 counter inconclusive, RORg inh inconclusive, p53 reactivator inconclusive
O=C(c1ccco1)N1CCN(c2c(-c3ccccc3)c3cc(Cl)ccc3[nH]c2=O)CC1	VP16 counter inconclusive, RORg inh 2µM
O=C(CSc1n[nH]c(-c2ccncc2)n1)Nc1ccccc1	none
CC1=CC(C)(C)Nc2ccc(OC(=O)CN3C(=O)c4ccccc4C3=O)cc21	VP16 counter 7.1µM, RORg inh 4.5µM, Six1-Eya2 blk inconclusive
COc1cccc2c(SCC(=O)N/N=C/c3ccc(O)c(O)c3)cc(C)nc12	CtBP-E1A blk -74, Six1-Eya2 blk -71
Cc1ccc(NC(=S)NNc2ncc(C(F)(F)F)cc2Cl)cc1	VP16 counter 11µM, RORg inh 13µM
CCCCCCCCCCCCCCCC(=O)NC(C)C	none (no result: CtBP-E1A blk, p53 reactivator, Six1-Eya2 blk)
COc1ccccc1OCCC(=O)OCC(=O)c1[nH]c(C)c(C(C)=O)c1C	VP16 counter inconclusive, RORg inh 14µM
Cc1ccsc1C1C=C(c2cccc(Br)c2)Nc2ncnn21 (configuration not stated)	VP16 counter inconclusive, RORg inh 7.9µM
CCC(=O)N1CCc2cc(Br)c(S(=O)(=O)CCC(=O)NCCc3ccccc3)cc21	none (no result: VP16 counter, RORg inh, p53 reactivator)
O=C(NC(=S)NCc1ccco1)c1ccccc1	none
C=CCNC(=S)Nc1cccc(NC(=S)NCC=C)c1	VP16 counter inconclusive, RORg inh 7.9µM (no result: CtBP-E1A blk)
CCN(c1ccccc1)S(=O)(=O)c1ccc(C(=O)Nc2ncccc2O)cc1	VP16 counter inconclusive, RORg inh 20µM
CSc1nnc(C(C)(C)C)c(=O)n1/N=C/c1ccccc1	none
Cc1cc(C)cc(Nc2ncc3c(n2)CCCC3=O)c1	VP16 counter 11µM, RORg inh 11µM
CCOc1ccc(CNC(=S)N/N=C/c2ccc(OC)c(OC)c2)cc1	VP16 counter 10µM, RORg inh 11µM, Six1-Eya2 blk inconclusive
CC(C)(C)c1ccc2c(c1)OC(C(=O)N/N=C\c1ccc[nH]1)CO2 (configuration not stated)	VP16 counter 5µM, RORg inh 7.9µM
O=C(O)c1ccc(-c2ccccc2C(F)(F)F)s1	none (no result: CtBP-E1A blk, p53 reactivator, Six1-Eya2 blk)
O=C(Nc1nccs1)c1sc2cc(Cl)ccc2c1Cl	VP16 counter 2.8µM, RORg inh 0.5µM
CC(=O)Nc1cc(Cl)ccc1OS(=O)(=O)c1ccc(C)cc1	none
Oc1c(C(c2ccccc2)N2CCCCC2)sc2ncnn12 (configuration not stated)	RORg inh 7.9µM
CC(=O)N1CCN(S(=O)(=O)c2cccc(C(=O)Nc3nc4ccccc4[nH]3)c2)CC1	CtBP-E1A blk inconclusive, RORg inh inconclusive
c1ccc2c(c1)CC(N1CCN(c3cccc4c3OCCO4)CC1)C2	none (no result: CtBP-E1A blk, p53 reactivator, Six1-Eya2 blk)
Cc1cc(=O)oc2cc(OCC(=O)N3CCN(C(=O)c4ccco4)CC3)ccc12	none
C/C(=N\NC(=O)Cc1csc(N2CCOCC2)n1)c1ccccc1	none
Cc1cc(NNC(=O)Nc2cccc(Cl)c2)nc2c1c(C)nn2C	VP16 counter 11µM, RORg inh inconclusive (no result: CtBP-E1A blk, Six1-Eya2 blk)
COCCNC(=O)C1(C)CCCN(C(=O)c2ccc3c(c2)OCO3)C1 (configuration not stated)	none (no result: VP16 counter, RORg inh, p53 reactivator)
O=C(Nc1cccc(Cl)c1N1CCCC1)c1ccco1	none
COc1cccc(/C=N/NC(=O)CCn2cnc3ccccc32)c1	none
O=C(O)CC1NCCc2ccccc21 (configuration not stated)	none
Cn1c(CNc2nc3ccccc3n2C)nc2ccccc21	none
COc1ccccc1C(=O)NNC(=O)c1cccc(O)c1	VP16 counter inconclusive, RORg inh inconclusive (no result: CtBP-E1A blk, p53 reactivator)
CCN1CCCC1Cn1c(-c2ccccc2)nc2c(NC3CCCCC3)nc(C)nc21 (configuration not stated)	RORg inh inconclusive (no result: CtBP-E1A blk, p53 reactivator, Six1-Eya2 blk)
COCCNC(=S)N/N=C(\C)c1cccc([N+](=O)[O-])c1	VP16 counter 7.08µM, RORg inh 3.55µM
Cc1ccc(-c2nc3ncccn3c2Nc2ccccc2C)o1	none
C/C(CC(C)C)=N/Nc1ccc([N+](=O)[O-])cc1[N+](=O)[O-]	Six1-Eya2 blk inconclusive (no result: CtBP-E1A blk)
COc1ccc2nc(Cl)c(/C=N/Nc3ccccn3)cc2c1	VP16 counter inconclusive, RORg inh 11µM
CCN(C[C@H]1N[C@@](Cc2ccccc2)(C(=O)OC)[C@H]2C(=O)N(Cc3ccccc3)C(=O)[C@@H]12)C(=O)Nc1ccc(C(F)(F)F)cc1	none (no result: VP16 counter, RORg inh)
CCn1c(C)nc2cc(C(=O)N/N=C(\C)c3ccccc3O)ccc21	VP16 counter 0.63µM, RORg inh 0.63µM
N#C/C(=C\Nc1ccc(Cl)cc1)S(=O)(=O)c1ccccn1	none
S=c1[nH]nc(C2CCCCC2)n1/N=C/c1ccc(Cl)cc1	VP16 counter 7.94µM, RORg inh 0.355µM
C=C(C)CNC(=S)NNC(=O)c1ccco1	VP16 counter 5µM, RORg inh 3.5µM
S=c1[nH]nc(-c2ccccn2)n1/N=C/c1ccc(-c2ccccc2Br)o1	RORg inh 10µM, Six1-Eya2 blk inconclusive
CCOc1ccc(C(=O)NC(=S)Nc2ccccc2N2CCC(C)CC2)cc1[N+](=O)[O-]	VP16 counter 3.2µM, RORg inh 1µM
COc1ccc(CCNC(=O)COc2ncnc3cc([N+](=O)[O-])ccc23)cc1	none
Cc1cc(C(=O)Nc2cccc(C(=O)O)c2)oc1C	VP16 counter inconclusive, RORg inh 6.3µM
Cc1ccc(-c2csc(NC(=O)c3ccccc3F)c2C(=O)O)cc1	Six1-Eya2 blk -70 (no result: CtBP-E1A blk)
N=C1S/C(=C\c2ccco2)C(=O)N1c1nccs1	VP16 counter 0.22µM, RORg inh 0.018µM (no result: CtBP-E1A blk)
Cc1ccc(OC(=O)COc2ccccc2C)c(-n2nc3ccccc3n2)c1	VP16 counter inconclusive, RORg inh inconclusive, p53 reactivator 40µM
